Assay results from PubChem BioAssay AID1159580 (chemical genetic matrix, 2015).
Where “and” joins values, the source holds several entries; their conditions need not be identical. Equal entries are not always repeated. Hit rate of the full screen: of about 5,500 compounds, about 2,000 (36%) were called active. About 18% were inconclusive and are not listed. No stated cut-off is given here; in the data, active means normalized growth mostly below about 0.91 (no sharp cut-off); inconclusive means no clear call, values can overlap the other calls; inactive means mostly above about 0.92. The list shows a part of the results.

Experiment: chemical genetic growth profiling, strain panel (AID 1159580);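 further: tested at 20 µM; growth read once vehicle control cultures reached saturation at 30 °C; 1 = growth at the plate median or of vehicle wells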
Settings: growth OD

Measured: normalized growth

CNCCCC12CCC(c3ccccc31)c1ccccc12
inactive: S. cerevisiae deletion strains, locus YJR075W, strain HOC1, stronger effect = lower value 0.991 and 0.989 | S. cerevisiae deletion strains, locus YKL009W, strain mrt4, stronger effect = lower value 0.978 | S. cerevisiae deletion strains, locus YKL068W, stronger effect = lower value 0.983 | S. cerevisiae deletion strains, locus YKL085W, strain MDH1 (second series), stronger effect = lower value 0.982 | S. cerevisiae deletion strains, locus YKL085W, strain MDH1, stronger effect = lower value 0.982 | S. cerevisiae deletion strains, locus YKL160W, strain elf1, stronger effect = lower value 0.968 | S. cerevisiae deletion strains, locus YKR001C, strain vps1, stronger effect = lower value 1.02 | S. cerevisiae deletion strains, locus YKR026C, strain gcn3, stronger effect = lower value 0.979 | S. cerevisiae deletion strains, locus YKR091W, strain srl3, stronger effect = lower value 0.973 | S. cerevisiae deletion strains, locus YLL001W, strain dnm1, stronger effect = lower value 1.01 | S. cerevisiae deletion strains, locus YLL026W, stronger effect = lower value 0.97 | S. cerevisiae deletion strains, locus YLL041C, strain sdh2, stronger effect = lower value 0.98 | S. cerevisiae deletion strains, locus YLR027C, strain aat2, stronger effect = lower value 0.964 | S. cerevisiae deletion strains, locus YLR039C, strain RIC1, stronger effect = lower value 1.29 | S. cerevisiae deletion strains, locus YLR058C, strain SHM2, stronger effect = lower value 0.984 | S. cerevisiae deletion strains, locus YLR102C, strain apc9, stronger effect = lower value 0.992 | S. cerevisiae deletion strains, locus YLR113W, strain HOG1, stronger effect = lower value 1.01 | S. cerevisiae deletion strains, locus YLR221C, strain rsa3, stronger effect = lower value 0.998 | S. cerevisiae deletion strains, locus YLR258W, strain gsy2, stronger effect = lower value 0.974 | S. cerevisiae deletion strains, locus YLR262C, strain YPT6 (second series), stronger effect = lower value 0.937 | S. cerevisiae deletion strains, locus YLR262C, strain YPT6, stronger effect = lower value 1.32 | S. cerevisiae deletion strains, locus YLR268W, strain sec22, stronger effect = lower value 0.975 | S. cerevisiae deletion strains, locus YLR320W, strain mms22, stronger effect = lower value 0.992 | S. cerevisiae deletion strains, locus YLR330W, strain CHS5, stronger effect = lower value 0.993 | S. cerevisiae deletion strains, locus YLR342W, strain FKS1 (second series), stronger effect = lower value 0.944 | S. cerevisiae deletion strains, locus YLR342W, strain FKS1, stronger effect = lower value 0.954 | S. cerevisiae deletion strains, locus YLR357W, strain rsc2, stronger effect = lower value 0.968 | S. cerevisiae deletion strains, locus YLR370C, strain arc18, stronger effect = lower value 0.98 | S. cerevisiae deletion strains, locus YLR371W, strain rom2, stronger effect = lower value 0.963 | S. cerevisiae deletion strains, locus YLR384C, strain iki3, stronger effect = lower value 0.989 | S. cerevisiae deletion strains, locus YLR418C, strain cdc73, stronger effect = lower value 0.857 | S. cerevisiae deletion strains, locus YML016C, strain PPZ1, stronger effect = lower value 0.986 | S. cerevisiae deletion strains, locus YML032C, strain rad52, stronger effect = lower value 0.963 | S. cerevisiae deletion strains, locus YML120C, strain ndi1, stronger effect = lower value 0.976 | S. cerevisiae deletion strains, locus YML124C, strain tub3, stronger effect = lower value 0.995 | S. cerevisiae deletion strains, locus YMR058W, strain fet3, stronger effect = lower value 0.952 | S. cerevisiae deletion strains, locus YMR078C, strain ctf18, stronger effect = lower value 0.984 | S. cerevisiae deletion strains, locus YMR125W, strain sto1, stronger effect = lower value 0.939 | S. cerevisiae deletion strains, locus YMR129W, stronger effect = lower value 0.979 | S. cerevisiae deletion strains, locus YMR205C, strain PFK2, stronger effect = lower value 0.999 | S. cerevisiae deletion strains, locus YMR223W, strain ubp8, stronger effect = lower value 0.951 | S. cerevisiae deletion strains, locus YMR231W, strain pep5, stronger effect = lower value 0.985 | S. cerevisiae deletion strains, locus YMR263W, strain SAP30, stronger effect = lower value 0.992 and 1 | S. cerevisiae deletion strains, locus YMR307W, strain GAS1, stronger effect = lower value 0.979 | S. cerevisiae deletion strains, locus YNL067W, strain RPL9B, stronger effect = lower value 1 | S. cerevisiae deletion strains, locus YNL071W, strain lat1, stronger effect = lower value 0.986 | S. cerevisiae deletion strains, locus YNL128W, strain TEP1, stronger effect = lower value 1.03 | S. cerevisiae deletion strains, locus YNL153C, strain GIM3, stronger effect = lower value 1 | S. cerevisiae deletion strains, locus YNL175C, strain NOP13, stronger effect = lower value 1.02 | S. cerevisiae deletion strains, locus YNL183C, strain NPR1, stronger effect = lower value 0.949 | S. cerevisiae deletion strains, locus YNL197C, strain WHI3, stronger effect = lower value 1.03 | S. cerevisiae deletion strains, locus YNL209W, strain ssb2, stronger effect = lower value 0.967 | S. cerevisiae deletion strains, locus YNL224C, strain SQS1, stronger effect = lower value 1.01 | S. cerevisiae deletion strains, locus YNL233W, strain BNI4, stronger effect = lower value 0.954 | S. cerevisiae deletion strains, locus YNL248C, strain rpa49, stronger effect = lower value 0.932 | S. cerevisiae deletion strains, locus YNL250W, strain rad50, stronger effect = lower value 0.982 | S. cerevisiae deletion strains, locus YNL271C, strain bni1, stronger effect = lower value 0.993 | S. cerevisiae deletion strains, locus YNL298W, strain CLA4, stronger effect = lower value 0.967 | S. cerevisiae deletion strains, locus YNL307C, strain MCK1, stronger effect = lower value 0.978 | S. cerevisiae deletion strains, locus YNL322C, strain KRE1 (second series), stronger effect = lower value 0.976 | S. cerevisiae deletion strains, locus YNR049C, strain mso1, stronger effect = lower value 0.971 | S. cerevisiae deletion strains, locus YNR052C, strain pop2, stronger effect = lower value 0.962 | S. cerevisiae deletion strains, locus YOL012C, strain htz1 0.584 | S. cerevisiae deletion strains, locus YOL147C, strain pex11, stronger effect = lower value 0.987 | S. cerevisiae deletion strains, locus YOR001W, strain rrp6, stronger effect = lower value 0.992 | S. cerevisiae deletion strains, locus YOR061W, strain CKA2, stronger effect = lower value 0.991 | S. cerevisiae deletion strains, locus YOR069W, strain VPS5, stronger effect = lower value 0.993 | S. cerevisiae deletion strains, locus YOR070C, strain gyp1, stronger effect = lower value 0.983 | S. cerevisiae deletion strains, locus YOR080W, strain dia2, stronger effect = lower value 0.951 | S. cerevisiae deletion strains, locus YOR083W, strain WHI5 (second series), stronger effect = lower value 0.999 | S. cerevisiae deletion strains, locus YOR083W, strain WHI5, stronger effect = lower value 0.913 | S. cerevisiae deletion strains, locus YOR106W, strain vam3, stronger effect = lower value 0.95 | S. cerevisiae deletion strains, locus YOR136W, strain idh2, stronger effect = lower value 0.99 | S. cerevisiae deletion strains, locus YOR144C, strain elg1, stronger effect = lower value 0.997 | S. cerevisiae deletion strains, locus YOR184W, strain ser1, stronger effect = lower value 1.02 | S. cerevisiae deletion strains, locus YOR231W, strain MKK1, stronger effect = lower value 1.02 | S. cerevisiae deletion strains, locus YOR265W, strain rbl2, stronger effect = lower value 0.983 | S. cerevisiae deletion strains, locus YOR270C, strain vph1, stronger effect = lower value 0.927 | S. cerevisiae deletion strains, locus YOR290C, strain snf2, stronger effect = lower value 0.94 | S. cerevisiae deletion strains, locus YOR316C, strain cot1, stronger effect = lower value 0.991 | S. cerevisiae deletion strains, locus YPL051W, strain arl3, stronger effect = lower value 0.938 | S. cerevisiae deletion strains, locus YPL055C, strain LGE1, stronger effect = lower value 0.982 | S. cerevisiae deletion strains, locus YPL078C, strain atp4, stronger effect = lower value 0.967 | S. cerevisiae deletion strains, locus YPL106C, strain sse1, stronger effect = lower value 0.975 | S. cerevisiae deletion strains, locus YPL240C, strain hsp82, stronger effect = lower value 0.984 | S. cerevisiae deletion strains, locus YPL241C, strain CIN2, stronger effect = lower value 0.991 and 0.996 | S. cerevisiae deletion strains, locus YPL256C, strain CLN2, stronger effect = lower value 0.995 | S. cerevisiae deletion strains, locus YPR119W, strain clb2, stronger effect = lower value 0.992 | S. cerevisiae deletion strains, locus YPR141C, strain kar3, stronger effect = lower value 0.979 | S. cerevisiae deletion strains, locus YPR163C, strain tif3, stronger effect = lower value 0.994 | S. cerevisiae deletion strains, locus YPR167C, strain met16, stronger effect = lower value 0.996 | S. cerevisiae deletion strains, strain wtn01, stronger effect = lower value 0.964 | S. cerevisiae strains, strain wild type, stronger effect = lower value 0.993
